Experimental data as given in PubChem BioAssay AID449728 (The Scripps Research Institute Molecular Screening Center, 2010).
The whole screen tested about 330,000 compounds, of which about 900 (0.27%) were called active. The full list was thinned out, with actives kept by preference. Unmarked numbers belong to inactive results.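 Rule for the calls: active = inhibition above the campaign's mean inhibition across all tested compounds plus 3 SD (cut at about 9.9% in these data); inactive = the rest.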

Test: bacterial viability reduction in E. coli – absorbance, OD600, counter-screen for AddAB inhibitor project, primary screen (AID 449728);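 note: uninfected addAB+ strain grown without phage in ampicillin broth; 0% = DMSO wells and 100% = ciprofloxacin 0.95 µg/ml wells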
Conditions: E. coli V3065 growth, 18 h, at 11.9 µM, active compounds read high

Structure (SMILES) | inhibition
CSc1ccccc1NC(=O)C(C)N1C(=O)c2ccccc2S1(=O)=O (stereo not drawn) | -0.94%
O=C1CCC(=O)N(O)CCCCCNC(=O)CCC(=O)N(O)CCCCCNC(=O)CCC(=O)N(O)CCCCCN1 | 29.4% (active)
CC(C)(C)OC(=O)C1=C(CO)CS[C@@H]2[C@H](NC(=O)Cc3ccccc3)C(=O)N12 | 1.43%
NC(=O)NCCCC(=O)O | -0.17%
COCCn1c(SCC(=O)Nc2cc(OC)ccc2OC)nc2c(c1=O)SC(C)C2 (stereo not drawn) | -0.66%
Cc1nnc(N/N=C/c2ccccn2)[nH]c1=O | 12.1% (active)
Brc1ccc(/C=N/N2CCN(C3c4ccccc4-c4ccccc43)CC2)s1 | 0.91%
COc1cc(OC)cc(-c2c(C#Cc3ccsc3)c3cc(-c4ccc(SC)cc4)ccc3n2C)c1 | 0.52%
N#Cc1c(-c2ccc(F)cc2)cc(C2CC2)nc1SCC(=O)c1cccs1 | -0.26%
COc1ccc(CC(=O)Nc2c(C(N)=O)oc3ccccc23)cc1 | -1.77%
CSc1cc(C)[nH]c(=O)n1 | -2.18%
CCC1(C)Cc2c(sc3[nH]c(=S)n(Cc4ccccc4)c(=O)c23)CO1 (stereo not drawn) | -1.73%
Cc1cnc(C(=O)OCC(=O)NCCCc2ccccc2)cn1 | -0.78%
CN1CCN(C(=O)c2cnn(-c3ccccc3)c2NC(=O)c2ccc([N+](=O)[O-])cc2)CC1 | -0.94%
COc1ccc(Br)cc1/C=N/Nc1ccc(Cl)c(C(=O)O)c1 | -3.01%
COc1ccc(C(=O)CC(=O)C(=O)Nc2cc([N+](=O)[O-])ccc2OC)cc1 | -2.64%
O=C(/C=C/c1ccccc1Cl)Nc1ccc(S(=O)(=O)Nc2ncccn2)cc1 | 0.84%
O=C1CN(C(=O)COC(=O)C2CC(=O)N(Cc3ccco3)C2)c2ccccc2N1 (stereo not drawn) | -0.37%
Oc1c(Cl)cc(Cl)c(Cl)c1Cc1c(O)c(Cl)cc(Cl)c1Cl | 12.2% (active)
CC(=O)N(O)CCCCCNC(=O)CCC(=O)N(O)CCCCCNC(=O)CCC(=O)N(O)CCCCCNC(=O)CCC(=O)O | 25.5% (active)
O=C(CC1SC(N2CCCC2)=NC1=O)Nc1ccc(C(=O)NCCc2ccc(F)cc2)cc1 (stereo not drawn) | -1.3%
CCCCOc1ccc(CSC(=N)N)cc1[N+](=O)[O-] | 10.1% (active)
CCCCCCn1cc(C(=O)O)c(=O)c2cc(F)c(N3CCCCC3)cc21 | 1.34%
